Values joined by “and” are separate entries in the source; they are usually repeats but may differ in a detail not shown here. Equal entries are not always repeated. Results filed as inconclusive are left out. A number with no mark means an inactive call. Active and inactive are the calls of the source. The call rests on the fitted dose curve; in most records, active means well fitted inhibition curve with a large enough effect; inconclusive means small, poorly fitted or top-dose-only effect; inactive means no such curve, though single readings can be large or run the other way.
These molecules were tested against Cruzipain (Trypanosoma cruzi) (UniProt P25779) (assay: Confirmation qHTS Assay for Inhibitors of Cruzain). Conditions: purified cruzain, Z-FR-AMC fluorescence, 0.01% Triton.
Cruzipain (Trypanosoma cruzi), sequence (P25779 123-467 limits assumed): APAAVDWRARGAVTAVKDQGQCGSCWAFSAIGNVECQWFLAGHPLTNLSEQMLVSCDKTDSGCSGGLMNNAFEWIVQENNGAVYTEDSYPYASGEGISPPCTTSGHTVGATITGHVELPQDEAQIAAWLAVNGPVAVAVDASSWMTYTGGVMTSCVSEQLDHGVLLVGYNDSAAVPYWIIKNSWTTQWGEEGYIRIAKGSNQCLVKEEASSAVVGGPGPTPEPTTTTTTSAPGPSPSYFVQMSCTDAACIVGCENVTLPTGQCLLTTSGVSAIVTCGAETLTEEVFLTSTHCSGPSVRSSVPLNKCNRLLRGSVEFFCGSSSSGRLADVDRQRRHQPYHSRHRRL
Method in brief: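 Purified cruzain, 1.5 nM, pre-incubated 15 min at room temperature with compound in 100 mM sodium acetate pH 5.5, 5 mM DTT, 0.01% Triton X-100. Then 2 uM Z-FR-AMC added; AMC fluorescence (ex 360/em 450 nm) increase over 60 s gave reaction progress.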
For CN1CCN(c2ncc3ncc(=O)n(-c4ccccc4)c3n2)CC1, the activity change, negative = inhibition was -20%. CC(=O)Nc1ccc(/C=C/C(=O)c2ccc(-n3nncc3-c3ccccc3)cc2)cc1 gave an activity change, negative = inhibition of 31.4%. With CCC(C)[C@@H](N)C(=O)N/N=C/c1ccc2ncccc2c1 (some centres undefined) the Potency was 22.4 µM (active). C=CCNC(=O)c1ccc2nc(-c3ccco3)c(-c3ccco3)nc2c1 was tested, and the Potency was 15.8 µM (active). Molecule C=CCn1c(SCC(=O)Nc2cc3oc4ccccc4c3cc2OC)nnc1-c1cnccn1 has an activity change, negative = inhibition of -11.8%. In the case of O=C(CNC(=O)c1ccccc1)N[C@@H](C(=O)Nc1cc(C(F)(F)F)ccc1Cl)c1ccccc1, the activity change, negative = inhibition is reported as -6.12% and -5.77%. Cc1ccc2[nH]c(=O)c(CN(Cc3ccco3)Cc3nnnn3Cc3ccco3)cc2c1 gave an activity change, negative = inhibition of -6.56%. For COc1ccc(OCCn2c(CCNC(=O)C3CCCCC3)nc3ccccc32)cc1, the Potency was 1.12 µM (active). With COc1cccc(CNC(=O)c2ccc3c(c2)N(Cc2ccc(F)cc2Cl)C(=O)c2ccccc2S3)c1 the activity change, negative = inhibition was 2.24%. Cc1ccccc1OCCn1c(CCNC(=O)C2CCCCC2)nc2ccccc21 was tested, and the Potency was 631 nM (active) and 1 µM (active). For CCc1ccc2[nH]c(=O)c(CN(Cc3ccccc3)Cc3nnnn3C(C)(C)C)cc2c1, the activity change, negative = inhibition was -22.1%. N#Cc1nc(NCC(F)F)c2ncn(-c3cccc(Cl)c3)c2n1 was tested, and the Potency was 0.0891 µM (active). In the case of CCc1ccc2[nH]c(=O)c(CN(Cc3ccco3)Cc3nnnn3Cc3ccco3)cc2c1, the activity change, negative = inhibition is reported as -11.7%. With CNc1oc(/C=C/c2cc(OC)c(OC)c(OC)c2)nc1C#N the Potency was 15.8 µM (active). For CCc1ccc2[nH]c(=O)c(CN(Cc3cccs3)Cc3nnnn3Cc3ccccc3)cc2c1, the activity change, negative = inhibition was -18.5%. In the case of COc1ccc2[nH]c(=O)c(CN(Cc3nnnn3Cc3ccco3)C3CCCCC3)cc2c1, the Potency is reported as 14.1 µM (active). With CCn1cnc2c(NCCc3cccnc3)nc(C#N)nc21 the Potency was 10 µM (active). For N#Cc1ccc(NC(=O)COC(=O)CNC(=O)C2CCCCC2)cc1, the Potency was 14.1 µM (active). For C=CC(=O)c1ccc2ccccc2c1, the Potency was 25.1 µM (active). With O=C(CNC(=O)c1ccncc1)OC(C(=O)Nc1cc(C(F)(F)F)ccc1Cl)c1ccccc1 (centres undefined) the Potency was 25.1 µM (active). For O=C(Cc1ccccc1)NCC(=O)OCC(=O)c1ccc2ccccc2c1, the activity change, negative = inhibition was -9.73%. O=C(COC(=O)CNC(=O)c1ccccc1Cl)Nc1cc(C(F)(F)F)ccc1Cl was tested, and the Potency was 3.55 µM (active). With COc1ccc(C(=O)C(C)OC(=O)CNC(=O)C2CCCCC2)cc1 (centres undefined) the Potency was 1.41 µM (active). For Cc1cccc(OCCCn2c(CCNC(=O)C3CCCCC3)nc3ccccc32)c1, the Potency was 794 nM (active) and 708 nM (active). In the case of c1ccc(CN(Cc2ccccc2)Cc2nnc(-c3cc4ccccc4[nH]3)o2)cc1, the activity change, negative = inhibition is reported as -7.39%. Cc1ccccc1OCC(=O)NCC(C)NC(=O)COc1ccccc1C (centres undefined) showed an activity change, negative = inhibition of 36.5%. COc1ccc(/C=C/C(=O)Nc2ccc(-n3nncc3-c3ccc(Br)cc3)cc2)cc1OC was tested, and the Potency was 12.6 µM (active). For N#Cc1nc(NCCCCO)nc(Nc2ccccc2)n1, the Potency was 0.891 µM (active). In the case of N#Cc1nc(NC2CCCC2)c2ncn(-c3cc(F)cc(F)c3)c2n1, the Potency is reported as 0.316 µM (active). In the case of Cc1ccc(Cn2c(CCNC(=O)c3cccc(C)c3)nc3ccccc32)cc1, the Potency is reported as 2.82 µM (active). With COc1cccc2c1[C@@H]1CN(CCCCn3c(=O)[nH]c4c(sc5ncc(-c6ccccc6)nc54)c3=O)C[C@@H]1CO2 the Potency was 15.8 µM (active). For c1ccc(CNCc2nnc(-c3cc4ccccc4[nH]3)s2)cc1, the activity change, negative = inhibition was -7.37%. For Cc1ccc(Nc2nc(C#N)nc(NC3CCCC3)n2)cc1, the Potency was 0.447 µM (active). Cc1ccc2[nH]c(=O)c(CN(Cc3cccs3)Cc3nnnn3Cc3ccco3)cc2c1 showed an activity change, negative = inhibition of -23%. Work on N#CN1CCC(N[S+](=O)([O-])c2cccc(F)c2)CC1 yielded an activity change, negative = inhibition of -1.96%. With N#Cc1nc(Nc2cccc3ccccc23)nc(NC2CCCC2)n1 the Potency was 2.82 µM (active). With Cc1ccc(CN(Cc2cc3cc4c(cc3[nH]c2=O)OCCO4)Cc2nnnn2Cc2ccco2)cc1 the activity change, negative = inhibition was -25.4%. O=C(COC(=O)CNC(=O)C1CCCCC1)NC1CC1 was tested, and the Potency was 15.8 µM (active). COc1ccc(C)cc1NC(=O)C(OC(=O)CNC(=O)c1ccccc1)c1ccccc1 (centres undefined) was tested, and the Potency was 8.91 µM (active).
Further: nearly all actives have a fitted effect of over 40% in size.
Potency means the concentration at half of the fitted maximal effect.
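Wherever activity change, negative = inhibition is given: plate controls were uninhibited enzyme control for no effect and buffer wells lacking enzyme for full effect.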
